Screening results: PubChem, several laboratories
CHT block: inhibitors of human choline transporter CHT. 0.86% of 310,000 active. B-score at 10 µM. CHT-expressing cells, membrane potential dye, choline response; hits give low values. AID 488975;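 active = B-score over 3 SD under the library average, and starting fluorescence ratio not unusually high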;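 also: choline stimulus applied at its EC90 after an EC20 pre-addition; B-score computed on integrated fluorescence ratio after choline addition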
Target sequence (Q9GZV3 whole entry, looked up): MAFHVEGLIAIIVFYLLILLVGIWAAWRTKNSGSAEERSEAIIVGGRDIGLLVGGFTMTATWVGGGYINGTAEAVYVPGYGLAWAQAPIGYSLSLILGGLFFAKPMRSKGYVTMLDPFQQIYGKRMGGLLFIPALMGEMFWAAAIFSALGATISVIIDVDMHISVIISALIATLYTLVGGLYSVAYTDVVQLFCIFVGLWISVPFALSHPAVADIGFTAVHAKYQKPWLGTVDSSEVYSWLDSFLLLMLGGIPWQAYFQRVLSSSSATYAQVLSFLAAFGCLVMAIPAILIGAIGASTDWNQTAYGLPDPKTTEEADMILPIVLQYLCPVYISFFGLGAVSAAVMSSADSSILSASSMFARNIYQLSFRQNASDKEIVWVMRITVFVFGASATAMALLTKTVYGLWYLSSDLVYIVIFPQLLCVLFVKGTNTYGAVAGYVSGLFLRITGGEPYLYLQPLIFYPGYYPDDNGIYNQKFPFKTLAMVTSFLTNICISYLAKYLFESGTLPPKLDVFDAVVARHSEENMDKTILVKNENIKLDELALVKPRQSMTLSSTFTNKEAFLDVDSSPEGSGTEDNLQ
ALR H2O2 inh: inhibitors of human sulfhydryl oxidase ALR; purified ALR, DTT oxidation, H2O2 HRP-luminol luminescence; inhibition, % (no concentration beside the values); 3.8% of 290,000 active; AID 485317;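 active = mean replicate inhibition above about 79%, with every replicate also reaching it, limit read from the data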
PREPL inhibitor: inhibitors of human prolyl oligopeptidase-like enzyme PREPL | recombinant PREPL, fluorescence polarization activity-based probe | inhibition, % at 5.96 µM | 0.68% of 320,000 active; in the data active = inhibition above about 43%;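 also: 0% = enzyme with DMSO and 100% = wells lacking enzyme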
CHT PAM: human CHT allosteric activation | Q9GZV3 | CHT-expressing cells, membrane potential dye, choline EC20; hits give high values; LV-AA mutant CHT in HEK293 cells | B-score at 10 µM | 0.49% of 310,000 active | AID 488977;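 active = initial fluorescence not abnormally high and integrated response B-score, plate-corrected, over 3 SD above library mean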
AI-2 QS mod: modulators of Vibrio harveyi AI-2 quorum sensing system. Vibrio harveyi JMH597 AI-2 luminescence/OD600 ratio, 9 h; hits give low values; strain lacks LuxN and CqsS sensors; 0 = neutral-control median. activity change, % at 7.5 µM. 0.4% of 300,000 active. AID 2094; in the data active = activity change below about -75%, passing the limit was not always enough;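 also: luminescence divided by OD600 gain over 9 h not by final OD600 alone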
Starred values were filed as active, the others as inactive. This is a sample that favours compounds with a hit; in the whole collection about 5% have one here.

Results for CCOc1cc(/C=N/NC(=O)C2CCCC2)ccc1O ?
CHT block: inactive; ALR H2O2 inh: 99*; PREPL inhibitor: 5; CHT PAM: inactive; AI-2 QS mod: 12

Results for O=C(/C=C/c1ccccc1)NCC(=O)N/N=C/c1ccco1 ?
CHT block: inactive; ALR H2O2 inh: 0; PREPL inhibitor: 9; CHT PAM: inactive; AI-2 QS mod: 1

Results for CCc1oc2ccccc2c1C(=O)CCN1CCCCC1 ?
CHT block: inactive; ALR H2O2 inh: 97*; PREPL inhibitor: -2; CHT PAM: inactive; AI-2 QS mod: 26

Results for COc1cc(/C=N/Nc2ccnc(=O)[nH]2)ccc1O ?
CHT block: inactive; ALR H2O2 inh: 98*; CHT PAM: inactive; AI-2 QS mod: 44

What do the screens show for `COc1cc(/C=N/O)cc(Br)c1OC`?
CHT block: inactive; ALR H2O2 inh: 90*; PREPL inhibitor: 5; CHT PAM: inactive; AI-2 QS mod: 15

Results for CN(C)C1=NC[C@H](Cc2ccccc2)N1CC1CCC(C(C)(C)C)CC1 (some centres undefined) ?
CHT block: inactive; ALR H2O2 inh: 1; PREPL inhibitor: 4; CHT PAM: 15*; AI-2 QS mod: 8

How did COc1cccc(NC(=O)CSCC(=O)Nc2ccccc2)c1 do in these assays?
CHT block: inactive; PREPL inhibitor: -9; CHT PAM: inactive; AI-2 QS mod: 24

Results for C=CCOc1ccc(CNCCc2ccc(S(N)(=O)=O)cc2)cc1 ?
CHT block: inactive; ALR H2O2 inh: 8; PREPL inhibitor: 14; CHT PAM: inactive; AI-2 QS mod: -4

Results for Cc1noc(NS(=O)(=O)c2ccc(NC(=O)CSc3nc4c(cc3C#N)CCCC4)cc2)c1C ?
CHT block: inactive; ALR H2O2 inh: 95*; PREPL inhibitor: 0; CHT PAM: inactive; AI-2 QS mod: 22

What do the screens show for `O=C1C(c2ccccc2)=[N+]([O-])c2ccccc21`?
CHT block: inactive; ALR H2O2 inh: 91*; PREPL inhibitor: 6; CHT PAM: inactive; AI-2 QS mod: 41

How did Cc1noc(C)c1C(=O)Nc1ccccc1N1CCCC1 do in these assays?
ALR H2O2 inh: 94*; PREPL inhibitor: 17

How did C/C(Cl)=C\Cn1c(NCCc2ccccc2)nc2c1c(=O)n(C)c(=O)n2C do in these assays?
CHT block: inactive; ALR H2O2 inh: 6; PREPL inhibitor: 38; CHT PAM: inactive; AI-2 QS mod: 3

Results for CCN(CC)c1ccc(CN2CCC(C(=O)NCc3ccc(C)cc3)CC2)cc1 ?
CHT block: inactive; ALR H2O2 inh: 82*; PREPL inhibitor: 18; CHT PAM: inactive; AI-2 QS mod: 5

What do the screens show for `O=C(NC1CCCCC1)C(c1ccc(F)cc1)N(C(=O)c1csnn1)C1CC1` (centres undefined)?
CHT block: inactive; ALR H2O2 inh: -1; PREPL inhibitor: -1; CHT PAM: inactive

Results for Cc1cnc(C(=O)OCC(=O)Nc2ccccc2-c2ccccc2)cn1 ?
ALR H2O2 inh: 0; PREPL inhibitor: 15

How did CN(C)c1ccc(/C=N/NC(=O)CNC(=O)c2ccncc2)cc1 do in these assays?
CHT block: inactive; ALR H2O2 inh: 98*; PREPL inhibitor: 2; CHT PAM: inactive; AI-2 QS mod: 13

What do the screens show for `O=C(O)c1ccc(N=c2oc3cc(O)ccc3cc2C(=O)NCc2ccccc2)cc1`?
CHT block: inactive; ALR H2O2 inh: 90*; PREPL inhibitor: 8; CHT PAM: inactive; AI-2 QS mod: 4

How did CNc1c(NS(=O)(=O)c2ccc(Br)cc2)c(=O)oc2ccccc12 do in these assays?
CHT block: inactive; PREPL inhibitor: -12; CHT PAM: inactive; AI-2 QS mod: 21

How did COc1ccccc1NC(=O)CSc1nc(=O)n(CCN2CCOCC2)c2c1CCC2 do in these assays?
CHT block: inactive; ALR H2O2 inh: -87; PREPL inhibitor: 5; CHT PAM: inactive; AI-2 QS mod: 4

What do the screens show for `Cc1nnc(SCCn2c(N3CCCCC3)nc3c2c(=O)n(C)c(=O)n3C)s1`?
CHT block: inactive; ALR H2O2 inh: -4; PREPL inhibitor: 5; CHT PAM: inactive; AI-2 QS mod: 13

How did O=C(NC(=S)NNC(=O)c1ccccc1[N+](=O)[O-])c1ccccc1 do in these assays?
CHT block: inactive; ALR H2O2 inh: 96*; PREPL inhibitor: 14; CHT PAM: inactive; AI-2 QS mod: 19

Results for O=C(CSCc1ccccc1)N1CCN(Cc2ccc3c(c2)OCO3)CC1 ?
CHT block: inactive; ALR H2O2 inh: -2; PREPL inhibitor: -3; CHT PAM: inactive; AI-2 QS mod: 5

Results for O=C(Cn1cnc2c(nnn2-c2cccc(Cl)c2)c1=O)NCc1ccccc1 ?
CHT block: inactive; ALR H2O2 inh: -3; PREPL inhibitor: -8; CHT PAM: inactive; AI-2 QS mod: -14

What do the screens show for `Cc1ccc(C(=O)N2CCCC(Nc3ccc(C(C)C)cc3)C2)cn1` (centres undefined)?
CHT block: inactive; ALR H2O2 inh: 65; PREPL inhibitor: 9; CHT PAM: inactive; AI-2 QS mod: 9

How did CCOC(=O)/C=C/C(=O)Nc1ccc(S(=O)(=O)Nc2c(C)cc(C)cc2C)cc1 do in these assays?
CHT block: inactive; PREPL inhibitor: -9; CHT PAM: inactive; AI-2 QS mod: -11

How did Brc1c(CSc2nnc(-c3ccco3)o2)nc2ccccn12 do in these assays?
CHT block: inactive; ALR H2O2 inh: 97*; PREPL inhibitor: -2; CHT PAM: inactive; AI-2 QS mod: 14

What do the screens show for `O=C(/C(=N/N=C/c1ccc(O)c(O)c1)c1ccccc1)c1ccccc1`?
CHT block: inactive; PREPL inhibitor: 7; CHT PAM: inactive; AI-2 QS mod: 74

What do the screens show for `CCN(CC)c1ccc2cc(C(C)=O)c(=O)oc2c1`?
CHT block: inactive; ALR H2O2 inh: 0; PREPL inhibitor: 3; CHT PAM: inactive; AI-2 QS mod: 19

How did Cc1nn(C(C)C(=O)N/N=C/c2ccc(N(C)C)cc2)c(C)c1[N+](=O)[O-] (centres undefined) do in these assays?
CHT block: inactive; ALR H2O2 inh: 99*; PREPL inhibitor: 19; CHT PAM: inactive; AI-2 QS mod: -6

What do the screens show for `Cc1cc(NC(=O)CSc2nc(-c3ccco3)cc(C(F)(F)F)n2)n(-c2ccccc2)n1`?
CHT block: inactive; ALR H2O2 inh: 0; PREPL inhibitor: -8; CHT PAM: inactive; AI-2 QS mod: 10
